# Source: PubChem BioAssay
# Luc counter: counter-screen: inhibitors of Kinase-Glo firefly luciferase; Q27757; Kinase-Glo luciferase, ATP luminescence, 8 min; Potency, µM (highest dose often 38.3 µM), for inactives: at the top dose activity change, negative = inhibition, usual class: inhibitors; 200,000 tested, 0.28% active; AID 1379; note: nearly all actives have a fitted effect of over 60% in size
#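 Substrate mix (final 50 mM imidazole pH 7.2, 50 mM KCl, 7 mM MgCl2, 10 uM ATP, 0.01% Tween 20, 0.05% BSA) plus pin-tool compound, then Kinase-Glo detection mix; 8 min ambient, luminescence read.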
# RORgamma inh: inhibitors of mouse ROR gamma transcriptional activity; P51450; Potency, µM (titrated, usually from 53.6 µM), without a hit: top-dose activity change, negative = inhibition, hits mostly inhibitors; Drosophila S2 Gal4-RORgamma UAS-luciferase reporter, 20 h; 310,000 tested, 5.4% active; AID 2551; note: nearly all actives have a fitted effect of over 60% in size
# Target sequence (P51450 whole entry, looked up, the tested form may be a part): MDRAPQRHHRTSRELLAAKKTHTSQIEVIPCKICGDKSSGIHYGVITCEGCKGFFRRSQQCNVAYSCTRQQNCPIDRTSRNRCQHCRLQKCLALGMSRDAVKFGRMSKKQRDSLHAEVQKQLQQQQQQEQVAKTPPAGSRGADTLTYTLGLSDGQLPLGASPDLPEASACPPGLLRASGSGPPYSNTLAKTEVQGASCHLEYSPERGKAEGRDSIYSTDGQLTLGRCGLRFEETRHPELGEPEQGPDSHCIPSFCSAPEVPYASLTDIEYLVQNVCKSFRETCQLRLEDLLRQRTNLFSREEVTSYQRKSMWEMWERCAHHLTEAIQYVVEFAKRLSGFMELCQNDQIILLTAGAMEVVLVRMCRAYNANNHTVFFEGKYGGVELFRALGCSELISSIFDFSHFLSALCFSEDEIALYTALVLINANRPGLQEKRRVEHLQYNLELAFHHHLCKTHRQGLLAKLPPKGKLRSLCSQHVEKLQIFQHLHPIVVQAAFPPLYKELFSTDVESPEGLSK
#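 ROR gamma transcriptional activity was tracked as Gal4-UAS luciferase output in stably transfected Drosophila Schneider cells, with compound added 1 hr before 700 uM copper sulfate induction and a 20 hr ambient-temperature incubation.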
# VP16 counter: counter-screen for ROR gamma inhibitors: Gal4-VP16 reporter | Drosophila S2 Gal4-VP16 UAS-luciferase, luminescence, 20 h | Potency, µM (doses to about 53.6 µM), inactives show at the highest dose activity, negative = inhibition, actives largely listed as inhibitors | 310,000 tested, 3.5% active | AID 2546;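 note: Gal4-VP16 expression switched on by copper sulfate through the metallothionein promoter; nearly all actives have a fitted effect of over 50% in size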
# * hit, by the source's call; ? = inconclusive; / = no result shown; [ ] = remark or other dose. A selection: hits, their analogues and other compounds. The true share with any hit is near 6.4%. Calls come from the whole dose curve; as a rule, active = well fitted curve in the direction sought with a large enough effect; inconclusive = small, poorly fitted or top-dose-only effect, or another doubt; inactive = no such curve, though single readings can be large; an effect the other way counts as inactive or inconclusive. % is set by controls: 0 for no effect and ±100 for the full control effect; potency is the fitted concentration of half-maximal effect.
SMILES,Luc counter,RORgamma inh,VP16 counter
O=C(CN1C(=O)C2C3C=CC(C3)C2C1=O)OCC(=O)c1ccc([N+](=O)[O-])cc1 (configuration not stated),/,32%,-1%
Cc1nnc(SCc2nnc(-c3ccccc3Br)o2)s1,2%,20%,-1%
S=C(NCC1CC1)N/N=C/c1ccccc1Cl,/,5.6µM*,?
Cc1occc1C(=O)NNC(=S)Nc1ccccc1C(F)(F)F,-2%,-33%,?
Cc1cc(C)c(S(=O)(=O)NCc2ccccn2)cc1C,/,?,-11%
COc1ccccc1NC(=O)Cn1nnc(C(=O)NCCc2ccccc2)c1N,1%,5%,-9%
COCCNC(=O)CSc1nc(-c2ccc(OC)c(OC)c2)cc(C(F)(F)F)n1,-3%,6%[0.365 µM],/
CC(C)c1ccc(N(CC(=O)NCC2CCCO2)C(=O)Cn2nnc(-c3cccs3)n2)cc1 (configuration not stated),1%,4%,-20%
CCOc1cc(/C=N/NC(=O)c2cccc([N+](=O)[O-])c2)ccc1OS(=O)(=O)c1ccccc1,0%,7.9µM*,14µM*
NC(N)=NCCC[C@H](N)C(=O)N1CCC[C@H]1C(=O)N1CCC[C@H]1C(=O)NCC(=O)N[C@@H](Cc1ccccc1)C(=O)N[C@@H](CO)C(=O)N1CCC[C@H]1C(=O)N[C@@H](Cc1ccccc1)C(=O)O,/,6%,-1%
O=C(NC(=S)Nc1cccc(Cl)c1Cl)C1CC1,/,2.5µM*,4.5µM*
COC(=O)C1(C(=O)OC)Cc2conc2[C@H]1c1ccccc1,1%,-30%,0%
COC(=O)c1ccc(NC(=S)N2CCN(Cc3cccc(C)c3)CC2)cc1,-1%,11µM*,?
COc1cccc(N=c2oc3ccc(OC)cc3cc2-c2nc3ccccc3[nH]2)c1,-19%,14µM*,-26%
O=C(N/N=C\c1ccccn1)C1COc2cc3ccccc3cc2O1 (configuration not stated),4%,4.5µM*,?
CCCc1nc(SC2CCCC2)c2c(=O)n(C)c(=O)n(C)c2n1,-2%,-6%,10%
Cc1ccc(S(=O)(=O)CC(=O)c2ccc(C(C)(C)C)cc2)cc1,/,30%,10%
CC(=O)c1cc(NC(=O)c2cccc(C(F)(F)F)c2)c(=O)oc1C,-4%,3.2µM*,7.1µM*
CCOc1cccc(/C=N/NC(=O)c2cc(C3CC3)[nH]n2)c1O,/,2.2µM*,2.8µM*
Cc1ccn2c(C(=O)NNC(=O)Nc3ccc(Cl)cc3)c(C)nc2c1,/,16%,12%
CCOc1cc(NC(=O)c2ccccc2OC)c(OCC)cc1NC(=O)c1ccccc1,/,27%,-16%
Cc1cccc(NC(=S)NCc2cccs2)c1C,-2%,3.5µM*,10µM*
Cc1nc(Nc2nc3ccccc3o2)nc(C)c1C,11µM*,11µM*,?
Cc1ccc2nc3c(cc(C#N)c(=N)n3Cc3cccnc3)c(=O)n2c1,-1%,2%,1%
Nc1nonc1-n1nnc(C(=O)N/N=C/c2ccoc2)c1CSc1ccccc1,/,16µM*,?
SMILES,Luc counter,RORgamma inh,VP16 counter
CCCN1C/C(=C/c2ccc3c(c2)OCO3)C(=O)/C(=C/c2ccc3c(c2)OCO3)C1,3%,-6%,1%
CC(=O)NCCn1c(SCC#N)nc2ccccc2c1=O,-1%,0.22µM*,4%
CC1CCC(C(C)C)C(OC(=O)Cn2c(-c3ccc(Br)cc3)[n+](C)c3ccccc32)C1 (configuration not stated),1%,?,?
COc1cccc(CNCC(O)(c2ccc(Cl)cc2)c2ccc(Cl)cc2)c1,-2%,?,?
COc1ccc(-c2cc(C)no2)cc1S(=O)(=O)NCC(C)c1ccccc1 (configuration not stated),/,24%,0%
CCCCC(=O)N/N=C/c1ccc(-c2ccc([N+](=O)[O-])cc2)o1,0%,?,10%
CCn1cc(C(=O)N2CCN(c3ccc(C(C)=O)cc3)CC2)c2cc(OC)c(OC)cc2c1=O,-2%,-4%,-8%
O=C(NCCc1ccccc1)C(=O)NC1CCCCC1,-2%,-4%,12%
COC(=O)Nc1ccc(S(=O)(=O)NNC(=O)c2c(O)c3ccccc3n(C)c2=O)cc1,/,3%,0%
O=c1[nH]c2ccccc2c(=O)n1Cc1ccccc1,15%,23%,14%
Cc1cnc(NC(=O)CSc2nnc(Cc3ccccc3)o2)s1,-4%,10µM*,4%
C=CCNC(=S)/N=c1/ccccn1C,/,-14%,-3%
Cc1ccc(N/C=C(\C2OC(=O)c3ccccc32)[N+](=O)[O-])c(C)c1 (configuration not stated),1%,?,?
CC(C)c1nc(SCC(=O)Nc2c[nH]c(=O)[nH]c2=O)c2cnn(-c3ccccc3)c2n1,-1%,14%,-1%
Cc1ccc(S(=O)(=O)Nc2ccccc2C(=O)Nc2nc(-c3ccc(F)cc3)cs2)cc1,3%,16%,-8%
Cc1ccc(NC(=S)N2CCc3[nH]c4ccccc4c3C2)cc1,/,6.3µM*,-8%
Oc1ccc(NCc2cccc(OCc3ccc(F)cc3)c2)cc1,-4%,10µM*,?
OC(c1cc(C(F)(F)F)nc2c(C(F)(F)F)cccc12)C1CCCCN1 (configuration not stated),-6%,-29%,-6%
COc1ccc(N2CCN(CCCNC(=O)C(=O)c3c(C)n(C)c4ccccc34)CC2)cc1,/,-16%,-4%
COc1cccc(/C=N/NC(=S)Nc2cccnc2)c1,1%,2.5µM*,3.2µM*
Cc1cc(SCNC(=O)c2ccccc2)nc(C(C)C)n1,-4%,13µM*,?
Clc1cccc(N2CCN(c3nnnn3-c3ccccc3)CC2)c1,-1%,17%,-8%
CN(C)C(C)(C)/C=C/C(O)(c1ccccc1)c1ccccc1,/,-1%,-7%
N/C(=N\OC(=O)CC1CCCCC1)c1ccc([N+](=O)[O-])cc1,2%,1%,35µM*
CCc1ccc(S(=O)(=O)NC(=S)Nc2ccccc2)cc1,/,5%,-2%
SMILES,Luc counter,RORgamma inh,VP16 counter
O=C(O)CCCNc1ccc(S(=O)(=O)N2CCCCC2)cc1,1%,-7%,4%
COc1cccc(-c2ccc3ncnc(NCc4ccc(OC)cc4OC)c3c2)c1,/,2%,-7%
Cc1nc2ccccc2cc1C(=O)N/N=C/c1cccs1,1%,10µM*,?
CCCCn1c(SCC(=O)c2cc(OC)ccc2OC)nc2cc(S(N)(=O)=O)ccc21,-3%,12%,0%
COc1ccc(OC)c(NC(=O)CSc2nc(N3CCOCC3)nc(N3CCOCC3)n2)c1,/,-38%,-5%
CC(C)CN1CCCC2(CCN(C(=O)c3cccc(F)c3)CC2)C1,-1%,-1%,8%
S=C1NCN(Cc2ccco2)CN1c1ccccc1,/,?,-5%
Cc1cc(C)c(OCC(=O)Nc2ccccn2)c([N+](=O)[O-])c1,3%,18%,12%
N#C/C(=C\c1c[nH]c2ccccc12)C(=O)NC1CCCC1,/,?,17%
COc1cccc([C@@H]2Oc3ccc(Br)cc3C(=O)[C@H]2OC(=O)NS(=O)(=O)c2ccc(F)cc2)c1,2%,-15%,4%
COc1cccc2cc(C(=O)NCc3ccccc3)c(=N)oc12,/,-15%,-2%
